Data as given in PubChem BioAssay (EPA / NIEHS).
Records with an inconclusive call do not appear. Calls of active or inactive are those of the source. How the source made its calls, unless noted: active means hit-call score of the fitted dose curve at least 0.9, where 1 is the maximum; inactive means score below 0.9.

What was measured:
[1] = read-out: Monokine induced gamma interferon (MIG), CXCL9 (gene 4283); assay: BSK_3C_MIG: BioMAP Diversity Plus: 3C Assay for Monokine induced gamma interferon (MIG) Biomarker Activity (AID 2283021); settings: primary human endothelial cells (HUVEC); actives raise or lower the signal
Method in brief: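 Read-out is ELISA detection of MIG on human umbilical vein endothelial cells, taken 24 h after dosing. Gain or loss of signal was scored relative to DMSO controls using bidirectional curve fitting.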

[2] = target: human Vitamin D Receptor (VDR), VDR (gene 7421) (UniProt P11473); assay: ATG_VDR_TRANS: Attagene TRANS-FACTORIAL HepG2 Assay for human Vitamin D Receptor (VDR) (AID 2283022; active means hit-call score of the fitted dose curve at least 0.9, where 1 is the maximum)
human Vitamin D Receptor (VDR), VDR (gene 7421), sequence (P11473 whole entry, looked up, the tested form may be a part): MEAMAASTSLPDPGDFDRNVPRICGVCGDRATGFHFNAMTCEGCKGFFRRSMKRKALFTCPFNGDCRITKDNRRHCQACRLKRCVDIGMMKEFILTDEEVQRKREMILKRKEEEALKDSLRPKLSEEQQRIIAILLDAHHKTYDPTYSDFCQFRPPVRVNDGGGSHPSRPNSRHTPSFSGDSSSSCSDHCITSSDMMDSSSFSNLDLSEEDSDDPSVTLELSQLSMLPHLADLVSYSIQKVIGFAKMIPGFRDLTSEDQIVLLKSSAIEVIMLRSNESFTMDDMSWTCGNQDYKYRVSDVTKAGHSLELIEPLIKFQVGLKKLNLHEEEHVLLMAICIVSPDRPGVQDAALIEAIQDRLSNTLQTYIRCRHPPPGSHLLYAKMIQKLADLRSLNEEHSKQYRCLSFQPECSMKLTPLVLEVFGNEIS
Method in brief: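 RT-PCR/capillary electrophoresis read-out of reporter mRNA induction in transiently transfected HepG2; 24 h dosing; chimeric NR-Gal4 (TRANS format); gain-of-signal fit against DMSO baseline.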

[3] = BSK_3C_SRB: Viability Assessment in the BioMAP Diversity Plus: 3C Assay (AID 2283023); settings: primary human endothelial cells (HUVEC);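 further: fitted both ways against DMSO so a hit may be signal rise or drop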
Method in brief: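 HUVEC, 24 h post-dose; 10% TCA fix, 0.1% SRB stain, A560 nm. Bidirectional curve fit vs DMSO negative control.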

[4] = read-out: Matrix Metallopeptidase 1 (MMP1), MMP1 (gene 4312); assay: BSK_BE3C_MMP1: BioMAP Diversity Plus: BE3C Assay for Matrix Metallopeptidase 1 (MMP1) Biomarker Activity (AID 2283024); settings: primary human bronchial epithelial cells; actives raise or lower the signal
Method in brief: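 Human bronchial epithelial cells (BE3C system) exposed to compound for 24 h; MMP1 then quantified by ELISA. Activity was fitted in both directions relative to DMSO.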

[5] = BSK_3C_Vis: BioMAP Diversity Plus: 3C Assay for Morphology Visualization (AID 2283025); settings: primary human endothelial cells (HUVEC);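 further: fitted both ways so gain or loss versus DMSO counts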;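 on AC50: light microscopy image of cell morphology used as background control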
Method in brief: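 Chemicals were added to primary human umbilical vein endothelium, cells were incubated 24 h, and morphology was then visualized by light microscopy. Gain or loss of signal was fitted bidirectionally relative to DMSO.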

[6] = read-out: Pselectin, SELP (gene 6403); assay: BSK_4H_Pselectin: BioMAP Diversity Plus: 4H Assay for Pselectin Biomarker Activity (AID 2283026); settings: primary human endothelial cells (HUVEC); actives raise or lower the signal
Method in brief: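 ELISA read-out of P-selectin on human umbilical vein endothelium after 24 h of dosing. Values derive from bidirectional fitting relative to DMSO. Parallel SRB protein staining flagged overt cytotoxicity.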

[7] = BSK_4H_SRB: Viability Assessment in the BioMAP Diversity Plus: 4H Assay (AID 2283027); settings: primary human endothelial cells (HUVEC);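 further: cells exposed to compound for 24 h before staining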;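 on AC50: curves fitted both ways versus DMSO so AC50 may be loss or gain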
Method in brief: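 Human umbilical vein endothelial cells were dosed with chemical and, after 24 h, fixed with 10% TCA, stained with 0.1% sulforhodamine B, and read at 560 nm to give total protein as a cytotoxicity measure. Bidirectional fitting relative to DMSO control.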

[8] = read-out: Thrombomodulin, THBD (gene 7056); assay: BSK_3C_Thrombomodulin: BioMAP Diversity Plus: 3C Assay for Thrombomodulin Biomarker Activity (AID 2283029); settings: primary human endothelial cells (HUVEC); actives raise or lower the signal
Method in brief: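 Read-out is ELISA of thrombomodulin on human umbilical vein endothelium 24 h after chemical dosing. Gain or loss of signal is scored relative to DMSO. Overt cytotoxicity is checked in parallel cultures by sulforhodamine B staining.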

[9] = read-out: Urokinase-type plasminogen activator receptor (uPAR), PLAUR (gene 5329); assay: BSK_4H_uPAR: BioMAP Diversity Plus: 4H Assay for Urokinase-type plasminogen activator receptor (uPAR) Biomarker Activity (AID 2283030); settings: primary human endothelial cells (HUVEC); actives raise or lower the signal
Method in brief: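 HUVEC, 24 h post-dose; uPAR by ELISA; bidirectional fit vs DMSO baseline.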

[10] = read-out: Vascular endothelial growth factor receptor 2 (Homo sapiens) (UniProt P35968); assay: BSK_4H_VEGFRII: BioMAP Diversity Plus: 4H Assay for Vascular endothelial growth factor receptor 2 (VEGFR2) Biomarker Activity (AID 2283031); settings: primary human endothelial cells (HUVEC); actives raise or lower the signal
Method in brief: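 HUVEC (human primary), 4H system; 24 h post-dose; VEGFRII by ELISA; bidirectional curve fit vs DMSO baseline; gain or loss of signal scored.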

[11] = read-out: Human Leukocyte Antigen - DR isotype (HLADR), HLA-DRA (gene 3122); assay: BSK_BE3C_HLADR: BioMAP Diversity Plus: BE3C Assay for Human Leukocyte Antigen - DR isotype (HLADR) Biomarker Activity (AID 2283032); settings: primary human bronchial epithelial cells; actives raise or lower the signal
Method in brief: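 ELISA read-out of HLA-DR on human lung bronchial epithelial primary cells, measured 24 h post-dosing. Both increases and decreases were scored relative to DMSO vehicle.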

[12] = read-out: Vascular cell adhesion molecule 1 (VCAM1), VCAM1 (gene 7412); assay: BSK_4H_VCAM1: BioMAP Diversity Plus: 4H Assay for Vascular cell adhesion molecule 1 (VCAM1) Biomarker Activity (AID 2283033); settings: primary human endothelial cells (HUVEC); actives raise or lower the signal
Method in brief: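 ELISA read-out of VCAM-1 on human umbilical vein endothelium 24 hours after chemical dosing; gain or loss of signal was fitted relative to DMSO, with sulforhodamine B staining of parallel cultures flagging overt cytotoxicity.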

[13] = read-out: Interferon-gamma inducible Protein 10 (IP10), CXCL10 (gene 3627); assay: BSK_BE3C_IP10: BioMAP Diversity Plus: BE3C Assay for Interferon-gamma inducible Protein 10 (IP10) Biomarker Activity (AID 2283034); settings: primary human bronchial epithelial cells; actives raise or lower the signal
Method in brief: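 Chemical is dosed onto human lung bronchial epithelial primary cells, cultures are incubated 24 h, and IP-10 is then quantified by ELISA. Gain or loss of signal is fitted in both directions relative to DMSO.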

[14] = read-out: Monokine induced gamma interferon (MIG), CXCL9 (gene 4283); assay: BSK_BE3C_MIG: BioMAP Diversity Plus: BE3C Assay for Monokine induced gamma interferon (MIG) Biomarker Activity (AID 2283035); settings: primary human bronchial epithelial cells; actives raise or lower the signal;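 further: MIG protein measured by ELISA in BE3C cultures after 24 h of dosing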
Method in brief: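 ELISA read-out of MIG in human lung bronchial epithelial primary cultures, 24 h post-dosing. Bidirectional curve fit vs DMSO baseline.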

[15] = read-out: Transforming growth factor beta 1 (TGFb1), TGFB1 (gene 7040); assay: BSK_BE3C_TGFb1: BioMAP Diversity Plus: BE3C Assay for Transforming growth factor beta 1 (TGFb1) Biomarker Activity (AID 2283036;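 further: TGF-b1 protein level measured by ELISA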); settings: primary human bronchial epithelial cells; actives raise or lower the signal
Method in brief: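 Primary human lung bronchial epithelial cells; compound exposure 24 h; TGF-b1 by ELISA; bidirectional fit, DMSO baseline. Parallel SRB total-protein staining for cytotoxicity.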

[16] = read-out: Plasminogen activator inhibitor-1 (PAI1), SERPINE1 (gene 5054); assay: BSK_BE3C_PAI1: BioMAP Diversity Plus: BE3C Assay for Plasminogen activator inhibitor-1 (PAI1) Biomarker Activity (AID 2283037); settings: primary human bronchial epithelial cells; actives raise or lower the signal
Method in brief: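 Primary human lung bronchial epithelial cells; chemical dosing; 24 h; PAI-1 measured by ELISA; bidirectional fit referenced to DMSO as negative control.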

[17] = read-out: urokinase plasminogen activator (uPA), PLAU (gene 5328); assay: BSK_BE3C_uPA: BioMAP Diversity Plus: BE3C Assay for urokinase plasminogen activator (uPA) Biomarker Activity (AID 2283038); settings: primary human bronchial epithelial cells; actives raise or lower the signal;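 further: uPA protein level quantified by ELISA in cell cultures; uPA read one day after compound addition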
Method in brief: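 ELISA read-out of uPA in human lung primary bronchial epithelial cultures, 24 h post-dosing. Gain or loss of signal fitted bidirectionally relative to DMSO baseline; cytotoxicity checked in parallel cultures via SRB total protein stain.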

[18] = read-out: Urokinase-type plasminogen activator receptor (uPAR), PLAUR (gene 5329); assay: BSK_BE3C_uPAR: BioMAP Diversity Plus: BE3C Assay for Urokinase-type plasminogen activator receptor (uPAR) Biomarker Activity (AID 2283039); settings: primary human bronchial epithelial cells; actives raise or lower the signal
Method in brief: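 Human bronchial epithelial primary cells; chemical exposure 24 h; uPAR by ELISA; bidirectional fit vs DMSO control.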

[19] = read-out: Interleukin-6 (IL6), IL6 (gene 3569); assay: BSK_CASM3C_IL6: BioMAP Diversity Plus: CASM3C Assay for Interleukin-6 (IL6) Biomarker Activity for (AID 2283040); settings: primary human coronary artery smooth muscle cells; actives raise or lower the signal
[20] = BSK_BE3C_SRB: Viability Assessment in the BioMAP Diversity Plus: BE3C Assay (AID 2283028); settings: primary human bronchial epithelial cells
Method in brief: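 Primary human bronchial epithelium; chemical dosing, 24 h; 10% TCA fix, 0.1% SRB stain, A560; bidirectional fit vs DMSO baseline.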

Measured: AC50

COP(=S)(OC)Oc1ccc(S(=O)(=O)N(C)C)cc1
not listed: [20]
inactive: all other assays above

O=S(=O)(c1ccc(Cl)cc1)c1ccc(Cl)cc1
inactive: all assays above

O=[N+]([O-])c1ccc2c3c(cccc13)CC2
active: [3] 20 µM | [5] 8.8 µM | [18] 1.19 µM
not listed: [20]
inactive: all other assays above

O=Cc1cccc(Oc2ccccc2)c1
inactive: all assays above

NC(=O)O
not listed: [20]
inactive: all other assays above

COP(=S)(OC)Oc1ccc(Sc2ccc(OP(=S)(OC)OC)cc2)cc1
active: [3] 20 µM | [5] 13.6 µM | [6] 14.5 µM | [7] 9.79 µM | [11] 8.14 µM | [12] 30.2 µM | [13] 18.2 µM
inactive: all other assays above
